# Results: PubChem BioAssay AID652042 (Broad Institute, 2013)
# Hit rate of the full screen: of about 1,100 compounds, about 350 (32%) were called active. The list is a sample of the results. Entries with a potency or affinity are not part of this list. Unmarked numbers belong to inactive results. No rule for the calls is given here.
# Test: viability loss in CEM21 cells – cell-based, CellTiter-Glo luminescence, cherry-picked, cytotoxicity control for viral fusion inhibitor project, dose response (AID 652042)
# Settings: CellTiter-Glo ATP luminescence, 24 h; series mostly up to 35 µM; activity change, negative = cytotoxicity: at the top concentration
row,Structure (SMILES),"activity change, negative = cytotoxicity"
1,COc1ccc(OC)c(-c2cc(C(=O)Nc3c(C)nn(Cc4ccc(Cl)cc4)c3C)no2)c1,-11.3%
2,Cc1ccc(CSCCNC(=O)c2ccc(Cl)c(S(=O)(=O)N3CCOCC3)c2)cc1,-18.7%
3,COc1ccc([C@@H]2[C@@H]3C(=O)N(C(C)(C)C)C(=O)[C@@H]3[C@]3(CC(C)C)C(=O)N(c4ccc(C(F)(F)F)cc4)C(=O)N23)cc1,0.418%
4,CC1(C(=O)NCc2ccc3c(c2)OCO3)CCN1Cc1csc2ccccc12 (stereo not drawn),-10.1%
5,O=C(c1ccc(Cl)s1)N1CCN(c2nc3ccccc3s2)CC1,-12.8%
6,CC1CCc2c(sc3ncnc(N4CCOCC4)c23)C1 (stereo not drawn),-0.353%
7,CCN1C(=O)[C@H]2[C@@H](c3ccc(C)cc3)N3C(=O)N(c4ccc(C(F)(F)F)cc4)C(=O)[C@@]3(CC(C)C)[C@H]2C1=O,-11.3%
8,CCOc1c(C)cnc2c1c(=O)n(Cc1ccc(Cl)cc1)c(=O)n2C,-4.47%
9,Cc1ccc2cc(C#N)c(NCCNC(=O)C3CC3)nc2c1C,-7.75%
10,COc1ccc(S(=O)(=O)Nc2ccc3c(c2)CC(=O)N([C@@H](C)CO)C[C@H](C)[C@H](CN(C)S(=O)(=O)c2cccs2)O3)cc1,0.186%
11,COc1ccc(CCC(C)NCc2cc(OC)cc(OC)c2)cc1 (stereo not drawn),-6.55%
12,CCCc1cc(C(=O)NCc2ccc(OC)cc2)no1,-1.74%
13,COc1cc(C(=O)N2CCN(c3ncnc4sc(C)c(C)c34)CC2)cc(OC)c1OC,-21.1%
14,Cc1ccc(OCCN2CCN(c3ncnc4sc(C)c(C)c34)CC2)cc1,-27.5%
15,CN(C)C(=O)C[C@H]1C[C@@H]2c3cc(NC(=O)NC4CCCCC4)ccc3O[C@@H]2[C@H](CO)O1,4.2%
16,CCN(C[C@H]1N[C@@](C)(C(=O)OC)[C@H]2C(=O)N(Cc3ccccc3)C(=O)[C@@H]12)C(=O)c1ccc(C(C)(C)C)cc1,-7.41%
17,O=C(Nc1ccc(Oc2ccccc2)cc1)c1csc([C@H]2C[C@H](O)[C@@H](CO)O2)n1,-16.4%
18,c1csc(CNc2ncnc3sccc23)c1,-7.21%
19,CCN(CC(=O)Nc1cc(Cl)ccc1C)C(=O)c1ccc(=O)n(Cc2ccccc2)n1,0.209%
20,O=C(NCC(=O)N1CCN(c2ncccn2)CC1)c1ccccc1OC(F)F,-0.419%

row,Structure (SMILES),"activity change, negative = cytotoxicity"
1,O=C(CCCn1c(=S)[nH]c2cc3c(cc2c1=O)OCO3)N1CCN(c2ccc(Cl)cc2)CC1,-10.7%
2,O=C(Nc1ccc(N2CCN(C(=O)c3ccccc3)CC2)c(Cl)c1)c1cccnc1,-16.1%
3,S=c1[nH]cc(-c2ccccc2)n1-c1cccc(Cl)c1,-0.899%
4,CCOc1ccc(NC2c3ccccc3C(=O)N2Cc2ccco2)cc1 (stereo not drawn),-2.14%
5,CC1CN(S(=O)(=O)c2cc(C(=O)NCCC3=CCCCC3)ccc2Cl)CC(C)O1 (stereo not drawn),-1.11% [at 8 µM]
6,COc1ccc(OCC(=O)Nc2cc(-c3nn(C)c(=O)c4ccccc34)ccc2OC)cc1,-3.59%
7,COc1ccc(Cl)cc1NC(=O)Nc1cnccn1,0.955%
8,COC(=O)[C@@]1(Cc2ccccc2)[C@H]2C(=O)N(Cc3ccccc3)C(=O)[C@H]2[C@H]2CN=C(SCc3ccc(C#N)cc3)N21,-6.15%
9,O=C(CN1C(=O)c2ccccc2S1(=O)=O)c1ccc2c(c1)OCCCO2,-0.421%
10,Cc1oc(-c2ccccc2F)nc1CN1CCC(C(=O)NCCC2=CCCCC2)CC1,-12.8%
11,CCc1ccc(-c2nc(CN3CCC(C(=O)NCCc4ccc(OC)c(OC)c4)CC3)c(C)o2)cc1,-24.4%
12,CN1CC(c2ccccc2)C2(COc3ccccc3C2=O)C12C(=O)Nc1ccccc12 (stereo not drawn),-15.8%
13,COc1ccccc1S(=O)(=O)n1cc(Cc2ccccc2)c(N)n1,-1.81%
14,CCOC(=O)c1c(CSc2ccccc2)oc2cc(Br)c(O)c(CN(C)C)c12,-17.8%
15,CC(=O)C1=C(C)NC(=S)NC1c1ccccc1 (stereo not drawn),-0.735%
16,c1ccc2c(c1)ncn2CCCCOc1ccc2c(c1)CCC2,1.14% [at 8 µM]
17,CC1CCN(C(=O)c2ncn3c2C(=O)NC[C@@H]3C)CC1,-3.77%
18,C[C@H]1CNC(=O)c2c(C(=O)N3CCN(c4ccccc4)CC3)ncn21,-0.09%
19,Cn1c(CN2CCCCC2)nc2cc(NC(=O)c3ccc(Cl)cc3)ccc21,-23.7%
20,Cc1ccc(NS(=O)(=O)c2cc(C(=O)N(C)C3CCN(C)CC3)ccc2Cl)cc1Cl,-1.93%

row,Structure (SMILES),"activity change, negative = cytotoxicity"
1,COc1ccc2[nH]c(=O)c(CN(Cc3nnnn3Cc3ccccc3)CC3CCCO3)cc2c1 (stereo not drawn),-6.18%
2,COc1ccc(OCC(=O)Nc2ccccc2N2CCCCC2)cc1,-36.7%
3,CCC(C)(C)NC(=O)C(c1ccccc1F)N(Cc1ccco1)C(=O)c1csnn1 (stereo not drawn),1.6%
4,CO[C@@H]1CN(C)C(=O)c2cc(NC(=O)Nc3ccc(Cl)cc3)ccc2OC[C@H](C)N(C)C[C@H]1C,-16%
5,CC[C@@]1(C(=O)OC)N[C@H](CN(C)C(=O)Nc2ccc(F)cc2)[C@@H]2C(=O)N(Cc3ccccc3)C(=O)[C@@H]21,-3.66%
6,Cc1nc2sc(C(c3ccco3)N3CCC(Cc4ccccc4)CC3)c(O)n2n1 (stereo not drawn),-4.26%
7,CN(C)C(=O)C[C@@H]1C[C@H]2c3cc(NS(=O)(=O)c4ccc(F)cc4)ccc3O[C@H]2[C@H](CO)O1,-7.21%
8,O=C(CN1CCN(Cc2ccc(Cl)cc2)C1=O)NCCCN1CCN(c2ccc(F)cc2)CC1,-15.2%
9,Clc1ccc(-c2csc3ncnc(NCCN4CCOCC4)c23)cc1,-7.06%
10,CC(C)CN(C(=O)c1ccc(S(=O)(=O)N2CCCCC2)cc1)C1CCS(=O)(=O)C1 (stereo not drawn),1.04%
11,CC[C@@]12C(=O)N(c3ccc(C)cc3)C(=O)N1[C@H](c1ccc(Br)cc1)[C@@H]1C(=O)N(C(C)(C)C)C(=O)[C@@H]12,-10.3%
12,O=c1[nH]c(=O)n([C@H]2C[C@H](O)[C@@H](CO)O2)cc1F,-12%
13,COc1ccc(C(O)(C2CCCCC2)C(CN2CCOCC2)c2ccccc2)cc1 (stereo not drawn),-24.5%
14,CCOc1ccc(C(=O)C2CCN(CC(=O)Nc3ccccc3N3CCOCC3)CC2)cc1,-23.5%
15,CC(C)(COC(=O)C(c1ccccc1)c1ccccc1)CN1CCOCC1,-1.1%
16,CCOc1ccc(OCc2cccc(C(=O)N3CCOCC3)c2)cc1,-3.5%
17,CCCNC(=O)c1ccccc1NC(=O)c1ccccc1N(C)S(=O)(=O)c1ccccc1,-20.5%
18,Cc1[nH]nc2ncc(C(=O)c3ccccc3O)cc12,-15.7%
